In all, about 390,000 compounds went through this assay and about 4,700 (1.2%) were called active. Inconclusive results (about 4%) are left out. Calls come from the whole dose curve; as a rule, active = well fitted inhibition curve with a large enough effect; inconclusive = small, poorly fitted or top-dose-only effect, or another doubt; inactive = no such curve, though single readings can be large or run the other way. Shown is part of a subset that was picked to be rich in actives. Entries that show only a call come without a potency.
Potency is the fitted concentration of half-maximal effect.

DNA polymerase eta (Homo sapiens), sequence (Q9Y253 whole entry, looked up): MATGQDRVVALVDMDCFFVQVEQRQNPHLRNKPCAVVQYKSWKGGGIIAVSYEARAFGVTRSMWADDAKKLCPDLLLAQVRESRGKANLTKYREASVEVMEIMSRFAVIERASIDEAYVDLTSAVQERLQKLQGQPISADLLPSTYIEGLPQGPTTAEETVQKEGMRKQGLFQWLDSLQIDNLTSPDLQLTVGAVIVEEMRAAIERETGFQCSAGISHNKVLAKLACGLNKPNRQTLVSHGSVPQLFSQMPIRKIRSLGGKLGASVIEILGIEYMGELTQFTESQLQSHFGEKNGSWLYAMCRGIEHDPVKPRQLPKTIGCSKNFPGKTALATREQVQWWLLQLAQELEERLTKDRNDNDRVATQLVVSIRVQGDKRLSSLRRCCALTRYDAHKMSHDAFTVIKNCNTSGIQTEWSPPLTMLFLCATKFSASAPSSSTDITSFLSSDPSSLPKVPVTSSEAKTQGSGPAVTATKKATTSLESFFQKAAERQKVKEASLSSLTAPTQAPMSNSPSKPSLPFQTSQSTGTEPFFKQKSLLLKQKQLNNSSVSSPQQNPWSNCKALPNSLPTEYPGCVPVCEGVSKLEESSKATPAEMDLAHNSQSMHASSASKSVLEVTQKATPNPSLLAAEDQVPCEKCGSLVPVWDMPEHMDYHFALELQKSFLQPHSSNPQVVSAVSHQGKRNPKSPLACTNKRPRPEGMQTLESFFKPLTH

This experiment concerns the target DNA polymerase eta (Homo sapiens) (UniProt Q9Y253). Kind of experiment: qHTS for Inhibitors of Polymerase Eta. The conditions noted are these: recombinant Pol eta, fluorescent DNA replication assay; series mostly up to 114 µM. From the text:
The Y-family of DNA polymerases, such as Pol eta, are specifically involved in DNA repair. Pol eta copies undamaged DNA with a lower fidelity than other DNA-directed polymerases. However, it accurately replicates UV-damaged DNA; when thymine dimers are present, this polymerase inserts the complementary nucleotides in the newly synthesized DNA, thereby bypassing the lesion and suppressing the mutagenic effect of UV-induced DNA damage. […] Thus, while pol eta's (and most likely iota's) normal function is to protect humans against the deleterious consequences of DNA damage, under certain conditions they can have deleterious effects on human health. As a consequence, we propose to utilize a high throughput replication assay to identify small molecule inhibitors of pol eta. In a collaboration between the National Institute of Child Health & Human Development (NICHD) and NIH Chemical Genomics Center, a high-throughput, fluorescent screen was developed to screen the NIH Molecular Libraries Small Molecule Repository (MLSMR). This screen is used to identify inhibitors of pol eta. NIH Chemical Genomics Center [NCGC] NIH Molecular Libraries Probe Centers Network [MLPCN] MLPCN Grant: MH090825 Assay Submitter (PI): Roger Woodgate, NICHD)
Three microliters of reagents (buffer in column 3 and 4 as negative control and 10 nM Pol eta in columns 1, 2, and 5-48) were dispensed into a 1,536-well black solid-bottomed plate. Compounds (23 nL) were transferred via Kalypsys pin tool equipped with 1536-pin array. The plates were then incubated for 15 min at room temperature, and 1 µL substrate (50 nM final concentration) was added to start the reaction and kinetically read twice at 0 min and 10 min on the Viewlux reader
Background: qHTS replaces the single test concentration by a dilution series.
Regarding `Cc1cccc(N2C(=O)NC(=O)/C(=C\c3cnn(-c4ccccc4)c3)C2=O)c1`, the Potency was 20 µM (active).
The entry for `CN1C2C=C(N(C(=O)c3ccc(Cl)cc3)c3ccccc3)CC1CC2` (centres undefined) is “inactive”.
The result for `CCN(N=Nc1nonc1OC)c1nonc1OC` reads “inactive”; that for `C=CC12CN(C)[C@@H]3C4CO[C@H](C[C@H]41)[C@]1(C(=O)Nc4ccccc41)[C@@H]32` (some centres undefined), “inactive”; that for `Cc1c(C(=O)O)cccc1-n1c(C)cc(/C=C2\C(=O)NC(=O)N(c3ccc4c(c3)OCO4)C2=O)c1C`, 5.01 µM (active).
The result for `c1cc2c(cc1C1OCC3C(c4ccc5c(c4)OCO5)OCC13)OCO2` (centres undefined) reads “inactive”; that for `c1ccc2sc(N3CCNCC3)nc2c1`, “inactive”.
Turning to `CC(=NC1CCN(Cc2ccccc2)CC1)c1c(O)n(C)c(=O)n(C)c1=O`, the Potency result was “inactive”.
Regarding `Cn1c(O)c(C=Nc2ccc3c(c2)CCC3)c(=O)n(C)c1=O`, the Potency result is “inactive”.
The entry for `Cc1ccnc(-n2c(C)cc(/C=C3\C(=O)NC(=S)N(C)C3=O)c2C)c1` is “inactive”; for `Cc1ccc(-n2c(C)cc(/C=C3\C(=O)NC(=O)N(C)C3=O)c2C)cc1C` it is 11.2 µM (active); for `Cc1cc(/C=C2/C(=O)NC(=O)N(Cc3ccco3)C2=O)c(C)n1-c1ccc(C(=O)O)cc1` it is 17.8 µM (active).
As to `c1ccc2c(c1)[I+]c1ccccc1-2`, the Potency result is “inactive”.
The result for `CC(=O)NBr` reads “inactive”; that for `Fc1cccc(F)c1CN1CCN(Cc2c(F)cccc2F)CC1`, “inactive”; that for `CCOC(=O)c1ncn2c1[C@@H]1CCCN1C(=O)c1cc(OC)ccc1-2`, “inactive”.
Consider `Cc1c(Oc2cc(NN3CCCCC3)c([N+](=O)[O-])cc2[N+](=O)[O-])cccc1[N+](=O)[O-]`, for which the Potency entry was “inactive”.
The result for `CN(c1ccccc1)c1ccc([N+](=O)[O-])c2nonc12` reads “inactive”; that for `Nc1ccc([N+](=O)[O-])cc1`, “inactive”.
The entry for `COC(=O)N(c1ccc(OC)cc1)P1(=S)OCCC(C)O1` (centres undefined) is “inactive”; for `CC1CCCN1CCC(C(N)=O)(c1ccccc1)c1ccccc1` (centres undefined) it is “inactive”.
The result for `CC[N+](CC)(CC)CCCCCCCCCC[N+](CC)(CC)CC` reads “inactive”; that for `CC(=O)c1c(O)n(C2CCCCCC2)c(=O)[nH]c1=O`, “inactive”; that for `O=C1NC(=O)N(c2ccc(F)cc2)C(=O)/C1=C/c1ccc2c(c1)CCCN2Cc1ccccc1`, 20 µM (active).
In the case of `CCC1(CC(C)c2ccccc2)C(=O)NC(=O)NC1=O` (centres undefined), the Potency entry is “inactive”.
The entry for `Cc1cccc(OP(=O)(Oc2cccc(C)c2)OC(c2ccccc2)C(F)(F)F)c1` (centres undefined) is “inactive”.
In the case of `CN(C)/C=C(\C=[N+](C)C)c1[nH]ncc1[N+](=O)[O-]`, the Potency entry is “inactive”.
`COc1ccc(N2C(=O)/C(=C/c3ccco3)C(=O)NC2=S)cc1`: the Potency is 1.12 µM (active).
In the case of `CC(=O)N1CN2CN(C(C)=O)CC(C(=O)c3ccc(Br)cc3)(C2)C1`, the Potency result was “inactive”.

The values are drawn from PubChem BioAssay AID588591 (National Center for Advancing Translational Sciences (NCATS), 2011).
